According to the supplement of paper PMC10105736:
A number with no mark means an inactive call.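 Rule for the calls: active = MAPPIT score above the 99th percentile of random reference set scores in the same batch; inactive = at or below it.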

What was measured:
Test in all cases: MAPPIT interaction score (arbitrary units); higher = stronger binary interaction signal, active = hit call of the paper
[1] = system: Arpc3A; conditions: pair source set: Lit-BM-16
[2] = system: Atg1; conditions: MAPPIT configuration: N-N; pair source set: Finley_Y2H
[3] = system: C15; conditions: MAPPIT configuration: N-N; pair source set: Lit-BS-16
[4] = system: CG12567; conditions: MAPPIT configuration: N-N; pair source set: Finley_Y2H
[5] = system: mRpL47; conditions: MAPPIT configuration: N-N; pair source set: Finley_Y2H
[6] = system: CG14044; conditions: MAPPIT configuration: N-N; pair source set: Finley_Y2H
[7] = system: CG14985; conditions: MAPPIT configuration: N-N; pair source set: screen_2
[8] = system: CG15545; conditions: MAPPIT configuration: N-N; pair source set: Curagen_low_conf
[9] = system: CG1607; conditions: MAPPIT configuration: N-N; pair source set: DPIM
[10] = system: CG1640; conditions: MAPPIT configuration: N-C; pair source set: screen_4
[11] = system: Pex5; conditions: MAPPIT configuration: N-N; pair source set: Curagen_low_conf
[12] = system: CG17377; conditions: MAPPIT configuration: N-C; pair source set: screen_4
[13] = system: CG32817; conditions: MAPPIT configuration: N-N; pair source set: screen_2
[14] = system: Mst87F; conditions: MAPPIT configuration: N-N; pair source set: screen_2
[15] = system: CG2120; conditions: MAPPIT configuration: N-C; pair source set: screen_3
[16] = system: Odj; conditions: MAPPIT configuration: N-N; pair source set: screen_2
[17] = system: caup; conditions: MAPPIT configuration: N-C; pair source set: screen_3
[18] = system: CG31406; conditions: pair source set: RRS
[19] = system: Hakai; conditions: MAPPIT configuration: N-N; pair source set: DPIM
[20] = system: Lkb1; conditions: MAPPIT configuration: N-N; pair source set: DPIM
[21] = system: RnrS; conditions: MAPPIT configuration: N-N; pair source set: DPIM
[22] = system: bai; conditions: MAPPIT configuration: N-N; pair source set: DPIM
[23] = system: mRpS24; conditions: MAPPIT configuration: N-N; pair source set: DPIM
[24] = system: scf; conditions: MAPPIT configuration: N-N; pair source set: DPIM
[25] = system: CG31740; conditions: MAPPIT configuration: N-N; pair source set: screen_2
[26] = system: CG4250; conditions: MAPPIT configuration: N-C; pair source set: screen_4
[27] = system: lms; conditions: MAPPIT configuration: N-N; pair source set: screen_1
[28] = system: CG3517; conditions: MAPPIT configuration: N-N; pair source set: screen_1
[29] = system: CG3703; conditions: MAPPIT configuration: N-N; pair source set: Finley_Y2H
[30] = system: CG4116; conditions: MAPPIT configuration: N-N; pair source set: Curagen_high_conf
[31] = system: CG44250; conditions: MAPPIT configuration: N-N; pair source set: screen_2
[32] = system: lwr; conditions: MAPPIT configuration: N-N
[33] = system: CG4619; conditions: MAPPIT configuration: N-N; pair source set: DPIM
[34] = system: CG46385; conditions: MAPPIT configuration: N-N; pair source set: screen_1
[35] = system: CG7011; conditions: MAPPIT configuration: N-N; pair source set: Lit-BS-16
[36] = system: CG5111; conditions: MAPPIT configuration: N-C; pair source set: screen_3
[37] = system: CG8173; conditions: MAPPIT configuration: N-N; pair source set: screen_1
[38] = system: Vsx2; conditions: MAPPIT configuration: N-N; pair source set: screen_2
[39] = system: CG8997; conditions: MAPPIT configuration: N-N; pair source set: Finley_Y2H
[40] = system: D; conditions: MAPPIT configuration: N-N; pair source set: Finley_Y2H
[41] = system: CG9132; conditions: MAPPIT configuration: N-N; pair source set: Finley_Y2H
[42] = system: Eno; conditions: MAPPIT configuration: N-N; pair source set: Lit-BM-16
[43] = system: MESK2; conditions: MAPPIT configuration: N-N; pair source set: Lit-BS-16
[44] = system: CG9986; conditions: MAPPIT configuration: N-N; pair source set: Lit-BS-16
[45] = system: HP1e; conditions: MAPPIT configuration: N-N; pair source set: Lit-BS-16
[46] = system: CG9536; conditions: MAPPIT configuration: N-N; pair source set: DPIM
[47] = system: Ktl; conditions: MAPPIT configuration: N-N; pair source set: screen_2
[48] = system: Tina-1; conditions: MAPPIT configuration: N-N; pair source set: DPIM
[49] = system: CkIIalpha; conditions: MAPPIT configuration: N-N; pair source set: Lit-BM-16
[50] = system: Prx2; conditions: MAPPIT configuration: N-N; pair source set: Curagen_high_conf
[51] = system: chn; conditions: MAPPIT configuration: N-N; pair source set: Curagen_low_conf
[52] = system: su(Hw); conditions: MAPPIT configuration: N-N; pair source set: DPIM
[53] = system: CG9775; conditions: MAPPIT configuration: N-N; pair source set: DPIM
[54] = system: Doa; conditions: MAPPIT configuration: N-N; pair source set: Finley_Y2H
[55] = system: Smg6; conditions: MAPPIT configuration: N-N; pair source set: Finley_Y2H
[56] = system: Srp54; conditions: MAPPIT configuration: N-N; pair source set: Finley_Y2H
[57] = system: Reph; conditions: MAPPIT configuration: N-C; pair source set: Lit-BM-16
[58] = system: PAN3; conditions: MAPPIT configuration: N-N; pair source set: screen_1
[59] = system: l(3)05822; conditions: MAPPIT configuration: N-N; pair source set: screen_2
[60] = system: mad2; conditions: MAPPIT configuration: N-N; pair source set: Finley_Y2H
[61] = system: Src64B; conditions: MAPPIT configuration: N-N; pair source set: Lit-BS-16
[62] = system: pan; conditions: MAPPIT configuration: N-N; pair source set: Finley_Y2H
[63] = system: Mlf; conditions: pair source set: Lit-BM-16
[64] = system: PGAP5; conditions: MAPPIT configuration: N-N; pair source set: Finley_Y2H
[65] = system: Sec24CD; conditions: MAPPIT configuration: N-N; pair source set: Lit-BS-16
[66] = system: RfC3; conditions: pair source set: Lit-BM-16
[67] = system: Nost; conditions: MAPPIT configuration: N-N; pair source set: Curagen_high_conf
[68] = system: Nup93-1; conditions: MAPPIT configuration: N-N; pair source set: Curagen_low_conf
[69] = system: apt; conditions: MAPPIT configuration: N-N; pair source set: Curagen_low_conf
[70] = system: Gmppa; conditions: MAPPIT configuration: N-N; pair source set: Curagen_high_conf
[71] = system: Nup50; conditions: pair source set: Lit-BM-16
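Note: HEK293T cells with Epo stimulation, STAT-responsive firefly luciferase reporter, fold induction versus unstimulated cells divided by the larger fold induction of two negative controls lacking either bait or prey.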

dsx, sequence (chain, as listed by the source): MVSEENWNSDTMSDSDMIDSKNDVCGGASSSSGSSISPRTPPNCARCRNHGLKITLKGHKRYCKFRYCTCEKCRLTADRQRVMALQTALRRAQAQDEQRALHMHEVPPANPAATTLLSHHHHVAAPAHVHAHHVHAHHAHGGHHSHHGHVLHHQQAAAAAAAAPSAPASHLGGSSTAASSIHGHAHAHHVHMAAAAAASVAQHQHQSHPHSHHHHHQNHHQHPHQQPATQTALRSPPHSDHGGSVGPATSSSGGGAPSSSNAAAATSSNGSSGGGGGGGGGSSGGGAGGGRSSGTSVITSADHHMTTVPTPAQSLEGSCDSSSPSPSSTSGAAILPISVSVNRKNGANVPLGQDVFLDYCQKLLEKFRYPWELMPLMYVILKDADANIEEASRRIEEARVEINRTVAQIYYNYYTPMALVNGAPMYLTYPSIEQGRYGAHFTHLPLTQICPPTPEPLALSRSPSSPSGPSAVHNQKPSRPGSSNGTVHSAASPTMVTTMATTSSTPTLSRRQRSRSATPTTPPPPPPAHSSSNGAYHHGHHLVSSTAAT
Hsc70-1, sequence (chain, as listed by the source): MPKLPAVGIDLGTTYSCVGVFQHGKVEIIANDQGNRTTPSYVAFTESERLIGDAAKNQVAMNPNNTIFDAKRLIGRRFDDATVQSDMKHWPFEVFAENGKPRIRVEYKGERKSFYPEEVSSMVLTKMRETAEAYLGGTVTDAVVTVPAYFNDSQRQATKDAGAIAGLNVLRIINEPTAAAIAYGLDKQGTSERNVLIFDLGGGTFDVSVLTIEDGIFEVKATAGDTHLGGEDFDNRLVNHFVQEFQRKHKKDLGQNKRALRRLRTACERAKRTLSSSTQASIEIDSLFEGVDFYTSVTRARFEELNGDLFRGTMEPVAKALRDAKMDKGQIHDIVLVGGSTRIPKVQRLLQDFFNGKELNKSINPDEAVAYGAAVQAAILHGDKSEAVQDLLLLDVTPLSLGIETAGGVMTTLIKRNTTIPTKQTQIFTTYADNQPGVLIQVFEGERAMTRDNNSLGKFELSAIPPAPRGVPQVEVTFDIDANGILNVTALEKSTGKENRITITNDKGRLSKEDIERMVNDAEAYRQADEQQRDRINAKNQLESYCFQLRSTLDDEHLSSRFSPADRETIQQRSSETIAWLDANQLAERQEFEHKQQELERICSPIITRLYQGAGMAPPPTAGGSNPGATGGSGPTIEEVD
Doa, sequence (chain, as listed by the source): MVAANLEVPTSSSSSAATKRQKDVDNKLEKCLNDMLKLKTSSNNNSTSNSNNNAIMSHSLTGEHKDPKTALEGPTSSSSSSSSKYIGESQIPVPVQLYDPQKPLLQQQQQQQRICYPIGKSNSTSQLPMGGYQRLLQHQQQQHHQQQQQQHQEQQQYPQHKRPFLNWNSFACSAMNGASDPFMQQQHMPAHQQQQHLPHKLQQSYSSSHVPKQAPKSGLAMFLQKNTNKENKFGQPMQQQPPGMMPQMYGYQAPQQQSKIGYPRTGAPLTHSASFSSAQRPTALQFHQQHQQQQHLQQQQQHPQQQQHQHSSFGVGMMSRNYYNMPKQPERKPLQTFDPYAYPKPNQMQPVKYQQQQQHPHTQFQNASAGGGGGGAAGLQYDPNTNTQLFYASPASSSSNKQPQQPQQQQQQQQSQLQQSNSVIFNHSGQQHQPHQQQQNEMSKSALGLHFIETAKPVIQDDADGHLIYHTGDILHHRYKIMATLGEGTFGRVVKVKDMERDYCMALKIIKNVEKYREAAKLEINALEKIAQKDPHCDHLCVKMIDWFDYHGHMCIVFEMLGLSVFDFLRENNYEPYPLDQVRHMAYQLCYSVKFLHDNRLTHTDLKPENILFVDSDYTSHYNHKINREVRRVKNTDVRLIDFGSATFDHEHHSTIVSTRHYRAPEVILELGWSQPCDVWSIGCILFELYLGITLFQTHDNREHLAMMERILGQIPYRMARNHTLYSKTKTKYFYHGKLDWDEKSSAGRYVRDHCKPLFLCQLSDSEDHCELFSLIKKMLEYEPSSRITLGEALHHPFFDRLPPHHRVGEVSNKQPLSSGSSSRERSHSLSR
Gsc, sequence (chain, as listed by the source): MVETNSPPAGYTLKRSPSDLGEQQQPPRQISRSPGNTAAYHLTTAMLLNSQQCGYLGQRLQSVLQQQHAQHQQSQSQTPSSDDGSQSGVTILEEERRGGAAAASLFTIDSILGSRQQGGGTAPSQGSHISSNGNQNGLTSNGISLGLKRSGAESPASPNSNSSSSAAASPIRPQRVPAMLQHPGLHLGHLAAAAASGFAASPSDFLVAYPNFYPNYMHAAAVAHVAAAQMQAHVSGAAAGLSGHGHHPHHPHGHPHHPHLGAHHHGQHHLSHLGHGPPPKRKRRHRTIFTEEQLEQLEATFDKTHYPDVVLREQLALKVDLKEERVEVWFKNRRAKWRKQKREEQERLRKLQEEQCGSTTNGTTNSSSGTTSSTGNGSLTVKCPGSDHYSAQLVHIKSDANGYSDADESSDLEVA
SmB, sequence (chain, as listed by the source): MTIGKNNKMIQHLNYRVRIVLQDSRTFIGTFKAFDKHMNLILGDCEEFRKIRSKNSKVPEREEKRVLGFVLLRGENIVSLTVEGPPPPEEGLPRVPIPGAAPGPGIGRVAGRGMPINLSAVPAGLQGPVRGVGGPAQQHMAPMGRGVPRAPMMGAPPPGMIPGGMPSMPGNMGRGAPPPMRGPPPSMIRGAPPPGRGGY
bowl, sequence (chain, as listed by the source): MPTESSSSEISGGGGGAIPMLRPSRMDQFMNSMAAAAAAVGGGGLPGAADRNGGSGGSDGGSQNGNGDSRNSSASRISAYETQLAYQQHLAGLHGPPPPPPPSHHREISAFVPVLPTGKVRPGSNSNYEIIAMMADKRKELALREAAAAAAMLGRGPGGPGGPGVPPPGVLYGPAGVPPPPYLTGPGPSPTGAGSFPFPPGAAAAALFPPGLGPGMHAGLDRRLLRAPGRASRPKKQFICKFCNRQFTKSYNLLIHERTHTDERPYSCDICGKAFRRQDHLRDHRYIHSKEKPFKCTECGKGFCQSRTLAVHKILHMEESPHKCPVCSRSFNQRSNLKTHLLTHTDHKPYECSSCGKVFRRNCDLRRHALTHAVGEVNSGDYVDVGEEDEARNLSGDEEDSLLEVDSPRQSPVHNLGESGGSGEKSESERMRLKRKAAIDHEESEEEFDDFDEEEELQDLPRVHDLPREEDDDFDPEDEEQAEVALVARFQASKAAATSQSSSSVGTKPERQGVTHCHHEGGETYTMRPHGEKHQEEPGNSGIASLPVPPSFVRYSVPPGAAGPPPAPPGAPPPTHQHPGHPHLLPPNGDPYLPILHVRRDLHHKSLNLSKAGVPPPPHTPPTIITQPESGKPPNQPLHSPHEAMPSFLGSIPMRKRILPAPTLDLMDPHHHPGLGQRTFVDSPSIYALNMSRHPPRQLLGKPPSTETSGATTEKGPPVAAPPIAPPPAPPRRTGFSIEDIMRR
Arpc2, sequence (chain, as listed by the source): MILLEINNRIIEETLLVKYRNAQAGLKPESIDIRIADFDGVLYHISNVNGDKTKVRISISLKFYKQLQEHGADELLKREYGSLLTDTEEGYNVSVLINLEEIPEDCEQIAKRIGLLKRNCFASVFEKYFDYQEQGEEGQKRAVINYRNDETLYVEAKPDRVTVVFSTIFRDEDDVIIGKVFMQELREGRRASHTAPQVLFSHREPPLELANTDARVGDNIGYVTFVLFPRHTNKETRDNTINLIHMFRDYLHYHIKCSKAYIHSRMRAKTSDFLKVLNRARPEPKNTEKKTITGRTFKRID
Hrb98DE, sequence (chain, as listed by the source): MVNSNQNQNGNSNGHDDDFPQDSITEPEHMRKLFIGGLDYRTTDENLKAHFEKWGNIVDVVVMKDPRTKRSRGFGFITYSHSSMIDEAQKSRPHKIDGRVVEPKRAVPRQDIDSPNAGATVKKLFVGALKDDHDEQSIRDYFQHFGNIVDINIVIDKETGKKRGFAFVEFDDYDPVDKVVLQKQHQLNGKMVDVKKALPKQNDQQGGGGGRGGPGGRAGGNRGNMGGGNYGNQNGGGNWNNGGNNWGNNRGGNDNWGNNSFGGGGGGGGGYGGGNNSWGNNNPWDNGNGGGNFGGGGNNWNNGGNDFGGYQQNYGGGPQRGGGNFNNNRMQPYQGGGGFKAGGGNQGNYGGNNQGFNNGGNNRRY
Pen, sequence (chain, as listed by the source): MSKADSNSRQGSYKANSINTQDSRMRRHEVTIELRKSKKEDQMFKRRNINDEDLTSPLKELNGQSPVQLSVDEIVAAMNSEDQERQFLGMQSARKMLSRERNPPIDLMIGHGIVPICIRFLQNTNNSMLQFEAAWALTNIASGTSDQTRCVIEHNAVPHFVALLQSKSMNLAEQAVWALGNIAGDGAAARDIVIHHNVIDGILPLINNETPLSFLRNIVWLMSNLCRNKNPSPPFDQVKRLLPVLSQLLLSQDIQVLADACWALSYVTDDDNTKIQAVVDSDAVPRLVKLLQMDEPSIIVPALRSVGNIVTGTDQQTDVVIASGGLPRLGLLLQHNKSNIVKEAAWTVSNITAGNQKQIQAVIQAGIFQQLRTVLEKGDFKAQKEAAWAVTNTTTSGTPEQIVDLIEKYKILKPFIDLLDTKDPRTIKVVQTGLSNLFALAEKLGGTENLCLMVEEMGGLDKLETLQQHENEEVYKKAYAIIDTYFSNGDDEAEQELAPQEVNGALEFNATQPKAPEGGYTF
RfC4, sequence (chain, as listed by the source): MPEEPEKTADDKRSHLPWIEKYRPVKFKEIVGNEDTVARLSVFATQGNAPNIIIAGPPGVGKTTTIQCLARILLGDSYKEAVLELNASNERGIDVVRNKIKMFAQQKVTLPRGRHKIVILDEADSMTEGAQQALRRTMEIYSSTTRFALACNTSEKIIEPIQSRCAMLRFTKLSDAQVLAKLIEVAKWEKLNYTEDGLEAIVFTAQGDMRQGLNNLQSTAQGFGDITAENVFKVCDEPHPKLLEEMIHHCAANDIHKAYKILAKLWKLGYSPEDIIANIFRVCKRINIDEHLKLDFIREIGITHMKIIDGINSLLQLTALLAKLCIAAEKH
RpL39, sequence (chain, as listed by the source): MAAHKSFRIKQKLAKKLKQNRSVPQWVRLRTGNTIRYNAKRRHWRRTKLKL

Substance: Arpc2
- MAPPIT interaction score ([1]; MAPPIT configuration: N-C): 2.37
- MAPPIT interaction score ([1]; MAPPIT configuration: N-N): 0.165

Substance: Rbp6
- MAPPIT interaction score [2]: 0.221

Substance: bsh
- MAPPIT interaction score [3]: 0.102

Substance: prd
- MAPPIT interaction score [4]: 2.65
- MAPPIT interaction score [5]: 0.0739

Substance: zen
- MAPPIT interaction score [6]: 1.38

Substance: Vps60
- MAPPIT interaction score [7]: 0.0854

Substance: RpL23
- MAPPIT interaction score [8]: 0.083

Substance: Fmr1
- MAPPIT interaction score [9]: 0.0271

Substance: Acam
- MAPPIT interaction score [10]: 0.679
- MAPPIT interaction score [11]: 0.715

Substance: dsx
- MAPPIT interaction score [12]: 2.14
- MAPPIT interaction score [13]: 2.31
- MAPPIT interaction score [14]: 4.59 (active)

Substance: bowl
- MAPPIT interaction score [15]: 0.273
- MAPPIT interaction score [16]: -0.226
- MAPPIT interaction score [17]: -0.0689

Substance: Hsc70-1
- MAPPIT interaction score ([18]; MAPPIT configuration: N-C): 1.43
- MAPPIT interaction score ([18]; MAPPIT configuration: N-N): -0.111
- MAPPIT interaction score [19]: 0.323
- MAPPIT interaction score [20]: -0.0906
- MAPPIT interaction score [21]: 1
- MAPPIT interaction score [22]: -0.235
- MAPPIT interaction score [23]: -0.169
- MAPPIT interaction score [24]: 1.56

Substance: Gsc
- MAPPIT interaction score [25]: 3.16 (active)
- MAPPIT interaction score [26]: 1.43
- MAPPIT interaction score [27]: -0.637

Substance: e(y)3
- MAPPIT interaction score [28]: 3.82 (active)

Substance: gsb-n
- MAPPIT interaction score [29]: 0.258

Substance: SmD1
- MAPPIT interaction score [30]: -0.319

Substance: cher
- MAPPIT interaction score [31]: 0.155
- MAPPIT interaction score ([32]; pair source set: DPIM): -0.358

Substance: pnr
- MAPPIT interaction score [33]: 3.3 (active)

Substance: Poxm
- MAPPIT interaction score [34]: 1.84
- MAPPIT interaction score [35]: 0.0698

Substance: Abd-B
- MAPPIT interaction score [36]: 1.34

Substance: otp
- MAPPIT interaction score [37]: -0.108
- MAPPIT interaction score [38]: -0.232

Substance: lark
- MAPPIT interaction score [39]: 1.37

Substance: RpL39
- MAPPIT interaction score [40]: -0.321

Substance: Gyc89Da
- MAPPIT interaction score [41]: 0.702

Substance: Cyp1
- MAPPIT interaction score [42]: 0.063
- MAPPIT interaction score [43]: 0.0293

Substance: Hsp70Aa
- MAPPIT interaction score [44]: 0.269
- MAPPIT interaction score [45]: 0.126

Substance: Arf1
- MAPPIT interaction score [46]: 0.397
- MAPPIT interaction score [47]: 2.35
- MAPPIT interaction score [48]: 0.274

Substance: CkIIbeta
- MAPPIT interaction score [49]: 3.04 (active)

Substance: Srx
- MAPPIT interaction score [50]: -0.16

Substance: Hsp83
- MAPPIT interaction score [51]: 0.266

Substance: Non1
- MAPPIT interaction score [52]: 0.589

Substance: RpL4
- MAPPIT interaction score [53]: -0.331

Substance: Doa
- MAPPIT interaction score [54]: 1.07
- MAPPIT interaction score [55]: 1.25
- MAPPIT interaction score [56]: -1.75
- MAPPIT interaction score ([32]; pair source set: Finley_Y2H): -1.12

Substance: mnb
- MAPPIT interaction score [57]: 1.38

Substance: SmB
- MAPPIT interaction score [58]: -0.24
- MAPPIT interaction score [59]: 0.0651
- MAPPIT interaction score [60]: -0.029

Substance: Pgi
- MAPPIT interaction score [61]: -0.233

Substance: Cdk5
- MAPPIT interaction score [62]: -0.4

Substance: DnaJ-1
- MAPPIT interaction score ([63]; MAPPIT configuration: N-C): 1.44
- MAPPIT interaction score ([63]; MAPPIT configuration: N-N): 0.787

Substance: Dfd
- MAPPIT interaction score [64]: 0.749

Substance: Jon99Cii
- MAPPIT interaction score [65]: -0.28

Substance: RfC4
- MAPPIT interaction score ([66]; MAPPIT configuration: N-C): 3.58
- MAPPIT interaction score ([66]; MAPPIT configuration: N-N): 6.38 (active)

Substance: Src42A
- MAPPIT interaction score [67]: 1.25

Substance: Hrb98DE
- MAPPIT interaction score [68]: -0.403
- MAPPIT interaction score [69]: -0.399

Substance: Gmppb
- MAPPIT interaction score [70]: 1.26

Substance: Pen
- MAPPIT interaction score ([71]; MAPPIT configuration: N-C): 0.849
- MAPPIT interaction score ([71]; MAPPIT configuration: N-N): 0.121
